Measured values taken from PubChem BioAssay (Tox21).
Inconclusive results are not listed. Unmarked numbers belong to inactive results. Activity calls are given as the source filed them. The call rests on the fitted dose curve; in most records, active means well fitted curve in the direction sought with a large enough effect in the repeat runs; inconclusive means weak or mixed curves; inactive means no such curve, though single readings can be large; an effect the other way counts as inactive or inconclusive.
On the % scale 0 is the no-effect control and ±100 the full control effect; potency means the concentration at half of the fitted maximal effect.

These compounds were tested against Cytochrome P450 2C19 (Homo sapiens) (UniProt P33261) (assay: Cytochrome P450 Family 2 Subfamily C Member 19 (CYP2C19) small molecule antagonists: luciferase reporter qHTS assay (AID 1671197; further: nearly all actives have a fitted effect of over 65% in size)). Conditions: P450-Glo CYP2C19 enzyme, luciferin luminescence, 1 h; series mostly up to 115 µM; activity change, negative = inhibition: at the top concentration.
Cytochrome P450 2C19 (Homo sapiens), sequence (P33261 whole entry, looked up): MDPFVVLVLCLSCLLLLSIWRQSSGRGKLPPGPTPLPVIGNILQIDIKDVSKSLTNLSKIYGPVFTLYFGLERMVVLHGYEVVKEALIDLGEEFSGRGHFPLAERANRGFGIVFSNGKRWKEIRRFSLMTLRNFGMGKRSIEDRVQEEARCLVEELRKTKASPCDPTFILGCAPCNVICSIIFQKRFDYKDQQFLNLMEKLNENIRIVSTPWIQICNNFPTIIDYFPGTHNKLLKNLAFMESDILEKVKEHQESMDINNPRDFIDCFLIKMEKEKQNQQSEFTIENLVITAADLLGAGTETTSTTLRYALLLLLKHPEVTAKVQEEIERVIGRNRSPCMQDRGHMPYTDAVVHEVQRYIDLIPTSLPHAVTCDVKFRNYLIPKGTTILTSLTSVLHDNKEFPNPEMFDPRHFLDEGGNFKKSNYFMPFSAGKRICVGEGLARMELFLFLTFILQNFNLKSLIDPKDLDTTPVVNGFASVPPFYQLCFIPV
Procedure, shortened: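 Relative luminescence units recorded 20 min after the detection reagent stopped a 1 h, 37C CYP2C19 reaction on proluciferin substrate, which was started by NADPH regeneration following 10 min room-temperature compound preincubation; ketoconazole positive control.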
In the case of `COC(=O)Nc1nc2ccc(C(=O)C3CC3)cc2[nH]1`, the “activity change, negative = inhibition” value is reported as 9.36% [at 52.9 µM]. For `CCOC(=O)c1ccc(NC(=O)CN2CCCCC2)cc1`, the “activity change, negative = inhibition” value was -5.83% [at 52.9 µM]. `Cc1ccc(NC(=O)N(C)C)cc1NC(=O)N(C)C` was tested, and the “activity change, negative = inhibition” value was -6.33%. For `[Cl][Nd]([Cl])[Cl]`, the “activity change, negative = inhibition” value was -12.9%. For `CCN(CC)CCOC(=O)C(c1ccccc1)c1ccccc1`, the Potency was 21.9 µM (active). `C[C@@H]1[C@H](O)[C@@H](C)/C=C/C=C\C=C\C=C\C=C\C=C\C=C\[C@H](O[C@@H]2O[C@H](C)[C@@H](O)[C@H](N)[C@@H]2O)C[C@@H]2O[C@](O)(C[C@@H](O)C[C@@H](O)[C@H](O)CC[C@@H](O)C[C@@H](O)CC(=O)O[C@H]1C)C[C@H](O)[C@H]2C(=O)O` (stereo in doubt) was tested, and the “activity change, negative = inhibition” value was -3.68%. With `CCCCCCC(O)CCOC(C)=O` (stereo unspecified) the Potency was 167 µM (active). For `Cc1ccc(N(CCO)CCO)cc1`, the Potency was 17.8 µM (active). With `CCCCCCCC(=O)OCCCCCC` the “activity change, negative = inhibition” value was 11.7%. With `CC[C@H]1OC(=O)[C@H](C)[C@@H](O[C@H]2C[C@@](C)(OC)[C@@H](O)[C@H](C)O2)[C@H](C)[C@@H](O[C@@H]2O[C@H](C)C[C@H](N(C)C)[C@H]2O)[C@](C)(O)C[C@@H](C)C(=O)[C@H](C)[C@@H](O)[C@]1(C)O` the “activity change, negative = inhibition” value was 1.9% [at 52.9 µM]. With `CCCCCCCCCCCCCOC(=O)CCSCCC(=O)OCCCCCCCCCCCCC` the Potency was 10.6 µM (active). With `O[C@@H](CNC[C@H](O)[C@H]1CCc2cc(F)ccc2O1)[C@@H]1CCc2cc(F)ccc2O1` the “activity change, negative = inhibition” value was 10.6% [at 52.9 µM]. For `CC(=O)C(=O)CC(C)C`, the Potency was 35.4 µM (active). In the case of `CC(=O)OCC(=O)[C@@]1(OC(C)=O)[C@@H](C)C[C@H]2[C@@H]3C[C@H](F)C4=CC(=O)C=C[C@]4(C)[C@@]3(F)[C@@H](O)C[C@@]21C`, the “activity change, negative = inhibition” value is reported as 16.8% [at 52.9 µM]. With `CC(CCc1ccc(O)cc1)NCCc1ccc(O)c(O)c1` (stereo unspecified) the “activity change, negative = inhibition” value was -19.8% [at 52.9 µM]. In the case of `CC(=O)NCCO`, the “activity change, negative = inhibition” value is reported as 0.754%. For `SCCc1cnccn1`, the Potency was 31.7 µM (active). In the case of `CCCCCCCCCCCCCOS(=O)(=O)O`, the “activity change, negative = inhibition” value is reported as -12.2%.

Each compound was assayed against Cytochrome P450 1A2 (Homo sapiens) (UniProt P05177) (assay: Cytochrome P450 Family 1 Subfamily A Member 2 (CYP1A2) small molecule antagonists: luciferase reporter qHTS assay (AID 1671199; further: nearly all actives have a fitted effect of over 50% in size)). Conditions: P450-Glo CYP1A2 enzyme, luciferin luminescence, 1 h; series mostly up to 115 µM; activity change, negative = inhibition: at the top concentration.
Cytochrome P450 1A2 (Homo sapiens), sequence (P05177 whole entry, looked up): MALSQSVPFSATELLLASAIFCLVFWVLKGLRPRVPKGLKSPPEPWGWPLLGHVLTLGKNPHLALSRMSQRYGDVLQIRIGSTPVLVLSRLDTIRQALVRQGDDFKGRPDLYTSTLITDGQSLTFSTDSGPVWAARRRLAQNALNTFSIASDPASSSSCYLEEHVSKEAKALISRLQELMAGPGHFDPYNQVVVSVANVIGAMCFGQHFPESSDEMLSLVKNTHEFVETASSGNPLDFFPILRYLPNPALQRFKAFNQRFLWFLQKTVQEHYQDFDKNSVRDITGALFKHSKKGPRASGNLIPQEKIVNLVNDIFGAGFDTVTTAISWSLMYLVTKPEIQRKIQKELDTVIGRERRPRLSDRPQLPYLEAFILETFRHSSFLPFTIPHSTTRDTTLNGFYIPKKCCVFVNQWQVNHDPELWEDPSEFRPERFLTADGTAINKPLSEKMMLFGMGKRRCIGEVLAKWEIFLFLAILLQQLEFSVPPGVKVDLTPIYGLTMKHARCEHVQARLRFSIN
Procedure, shortened: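 Luminescence from luciferin formed by CYP1A2 from a proluciferin substrate, read 20 min after detection reagent. Compound was pre-incubated 10 min with enzyme-substrate, and reaction started with NADPH regeneration solution for 1 h at room temperature; furafylline control.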
For `O=c1[nH]c2cc(C(F)(F)F)c(N3CCOCC3)cc2n(CP(=O)(O)O)c1=O`, the “activity change, negative = inhibition” value was -2.41% [at 53 µM]. `CSSc1ccoc1C` was tested, and the “activity change, negative = inhibition” value was -12.1%. In the case of `Cc1cccc(C)c1NC(=O)c1cc(S(N)(=O)=O)c(Cl)cc1O`, the “activity change, negative = inhibition” value is reported as 12.1% [at 53 µM]. For `CSCC[C@H](NC(=O)[C@H](Cc1c[nH]c2ccccc12)NC(=O)CCNC(=O)OC(C)(C)C)C(=O)N[C@@H](CC(=O)O)C(=O)N[C@@H](Cc1ccccc1)C(N)=O`, the “activity change, negative = inhibition” value was -6.59% [at 53 µM]. With `CC1CCC(C(C)CS)CC1S` (stereo unspecified) the “activity change, negative = inhibition” value was -18.2%. `CNS(=O)(=O)c1cc(C(=O)N2CCC(CCN3C4CCC3CC(n3c(C)nc5ccccc53)C4)(c3cccc(F)c3)CC2)c(Cl)cc1F` (stereo unspecified) was tested, and the “activity change, negative = inhibition” value was -14.2%. In the case of `CCN(CC)c1ccc(C(=C2C=CC(=[N+](CC)CC)C=C2)c2ccc(S(=O)(=O)O)cc2S(=O)(=O)[O-])cc1`, the Potency is reported as 10 µM (active). In the case of `FC(F)(F)C(F)(F)C(F)(F)C(F)(F)CCI`, the “activity change, negative = inhibition” value is reported as -21.5% [at 53 µM]. `Cc1ccc(S(=O)(=O)NC(=O)NC2CCCCC2)cc1` was tested, and the “activity change, negative = inhibition” value was -3.45% [at 53 µM]. In the case of `CC(C)c1ccc(C#N)cc1`, the “activity change, negative = inhibition” value is reported as -8.45%. `O=C(c1ccccc1)c1ccc(O)cc1` was tested, and the Potency was 32.1 µM (active). `O=[N+]([O-])c1ccc2ncccc2c1` was tested, and the Potency was 1.59 µM (active). `CCC(=O)OCc1ccc(OC)cc1` was tested, and the Potency was 57.8 µM (active). With `ClC1=C(Cl)C1(Cl)Cl` the “activity change, negative = inhibition” value was -14.8%. For `O=C(O)c1cccc(Oc2ccccc2)c1`, the “activity change, negative = inhibition” value was -3.68%. `COC(=O)Nc1nc2ccc(C(=O)C3CC3)cc2[nH]1` was tested, and the Potency was 10.2 µM (active). For `CCOC(=O)c1ccc(NC(=O)CN2CCCCC2)cc1`, the Potency was 32.3 µM (active). In the case of `[Cl][Nd]([Cl])[Cl]`, the “activity change, negative = inhibition” value is reported as -19.1%. In the case of `CCN(CC)CCOC(=O)C(c1ccccc1)c1ccccc1`, the Potency is reported as 15.5 µM (active). With `Cc1ccc(N(CCO)CCO)cc1` the Potency was 31.7 µM (active). For `CCCCCCCC(=O)OCCCCCC`, the “activity change, negative = inhibition” value was -6.92%. `CC[C@H]1OC(=O)[C@H](C)[C@@H](O[C@H]2C[C@@](C)(OC)[C@@H](O)[C@H](C)O2)[C@H](C)[C@@H](O[C@@H]2O[C@H](C)C[C@H](N(C)C)[C@H]2O)[C@](C)(O)C[C@@H](C)C(=O)[C@H](C)[C@@H](O)[C@]1(C)O` was tested, and the “activity change, negative = inhibition” value was -7.35% [at 53 µM]. For `O[C@@H](CNC[C@H](O)[C@H]1CCc2cc(F)ccc2O1)[C@@H]1CCc2cc(F)ccc2O1`, the “activity change, negative = inhibition” value was -10.6% [at 53 µM]. For `CC(=O)OCC(=O)[C@@]1(OC(C)=O)[C@@H](C)C[C@H]2[C@@H]3C[C@H](F)C4=CC(=O)C=C[C@]4(C)[C@@]3(F)[C@@H](O)C[C@@]21C`, the “activity change, negative = inhibition” value was -0.0795% [at 53 µM]. `CC(CCc1ccc(O)cc1)NCCc1ccc(O)c(O)c1` (stereo unspecified) was tested, and the “activity change, negative = inhibition” value was 3.96% [at 53 µM]. `CC(=O)NCCO` was tested, and the “activity change, negative = inhibition” value was -13.8%. With `SCCc1cnccn1` the Potency was 35.6 µM (active). For `CCCCCCCCCCCCCOS(=O)(=O)O`, the “activity change, negative = inhibition” value was 2.11%.

These compounds were tested against Voltage-gated inwardly rectifying potassium channel KCNH2 (Homo sapiens) (UniProt Q12809) (assay: Human Ether-a-go-go-Related Gene (hERG) channel small molecule antagonists: fluorescence cell-based qHTS assay (AID 1671200; further: nearly all actives have a fitted effect of over 50% in size;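 on activity change, negative = inhibition: hERG-expressing U2OS cells given a thallium stimulus after FluxOR II dye loading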)). Conditions: hERG-U2OS cells, FluxOR thallium flux fluorescence; series mostly up to 76.8 µM; activity change, negative = inhibition: at the top concentration.
Voltage-gated inwardly rectifying potassium channel KCNH2 (Homo sapiens), sequence (Q12809 whole entry, looked up): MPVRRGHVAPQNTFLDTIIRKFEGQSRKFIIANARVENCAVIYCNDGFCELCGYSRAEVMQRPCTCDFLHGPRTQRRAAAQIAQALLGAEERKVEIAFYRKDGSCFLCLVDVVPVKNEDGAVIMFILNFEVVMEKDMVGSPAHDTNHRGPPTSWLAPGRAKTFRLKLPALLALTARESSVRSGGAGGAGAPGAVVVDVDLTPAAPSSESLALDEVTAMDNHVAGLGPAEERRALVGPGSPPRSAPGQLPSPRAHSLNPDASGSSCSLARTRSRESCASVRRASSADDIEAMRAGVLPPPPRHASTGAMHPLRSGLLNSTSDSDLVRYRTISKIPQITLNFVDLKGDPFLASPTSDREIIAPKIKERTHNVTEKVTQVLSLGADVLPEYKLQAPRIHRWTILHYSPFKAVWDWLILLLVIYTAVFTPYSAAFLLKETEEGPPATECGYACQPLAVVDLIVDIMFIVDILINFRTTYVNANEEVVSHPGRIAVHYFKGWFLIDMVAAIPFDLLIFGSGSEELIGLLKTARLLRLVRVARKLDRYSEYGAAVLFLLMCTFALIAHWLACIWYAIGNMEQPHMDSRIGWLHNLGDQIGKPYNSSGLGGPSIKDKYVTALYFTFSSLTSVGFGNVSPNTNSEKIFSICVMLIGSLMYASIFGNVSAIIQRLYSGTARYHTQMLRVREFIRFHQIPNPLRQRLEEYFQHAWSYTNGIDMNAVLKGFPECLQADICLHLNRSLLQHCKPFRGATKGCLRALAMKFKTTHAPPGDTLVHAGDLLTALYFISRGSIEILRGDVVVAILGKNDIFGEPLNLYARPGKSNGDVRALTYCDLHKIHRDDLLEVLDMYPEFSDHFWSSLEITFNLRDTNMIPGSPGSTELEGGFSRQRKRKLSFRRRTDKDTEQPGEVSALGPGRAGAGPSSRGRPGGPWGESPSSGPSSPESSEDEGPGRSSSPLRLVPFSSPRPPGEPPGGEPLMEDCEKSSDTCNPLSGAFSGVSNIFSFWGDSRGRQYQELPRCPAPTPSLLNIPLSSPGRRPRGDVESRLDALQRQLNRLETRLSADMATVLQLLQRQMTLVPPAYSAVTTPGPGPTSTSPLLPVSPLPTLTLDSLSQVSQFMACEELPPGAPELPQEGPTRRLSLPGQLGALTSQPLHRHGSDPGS
Procedure, shortened: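 hERG-U2OS cells plated overnight at 37 C, loaded with FluxOR II dye 1 h at RT in dark; after 10 min, thallium stimulus added. Fluorescence (480/540 nm) read kinetically for 2 min at 1 s intervals.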
In the case of `O=c1[nH]c2cc(C(F)(F)F)c(N3CCOCC3)cc2n(CP(=O)(O)O)c1=O`, the “activity change, negative = inhibition” value is reported as -3.58% [at 35.3 µM]. In the case of `CSSc1ccoc1C`, the “activity change, negative = inhibition” value is reported as -6.96%. For `Cc1cccc(C)c1NC(=O)c1cc(S(N)(=O)=O)c(Cl)cc1O`, the “activity change, negative = inhibition” value was 0.915% [at 35.3 µM]. In the case of `CC(CO)(CO)C(=O)O`, the “activity change, negative = inhibition” value is reported as 5.21%. For `CC(C)(O)CCc1ccccc1`, the “activity change, negative = inhibition” value was 5.44%. `CSCC[C@H](NC(=O)[C@H](Cc1c[nH]c2ccccc12)NC(=O)CCNC(=O)OC(C)(C)C)C(=O)N[C@@H](CC(=O)O)C(=O)N[C@@H](Cc1ccccc1)C(N)=O` was tested, and the “activity change, negative = inhibition” value was 10.8% [at 35.3 µM]. `CC(C)(C)S` was tested, and the “activity change, negative = inhibition” value was 1.91%. For `CC(C)(C)NCC(O)COc1cccc2c1C[C@H](O)[C@H](O)C2` (stereo partly specified), the “activity change, negative = inhibition” value was 0.056% [at 35.3 µM]. With `CCN(CC)c1ccc(C(=C2C=CC(=[N+](CC)CC)C=C2)c2ccc(S(=O)(=O)O)cc2S(=O)(=O)[O-])cc1` the “activity change, negative = inhibition” value was -7.46%. With `FC(F)(F)C(F)(F)C(F)(F)C(F)(F)CCI` the “activity change, negative = inhibition” value was 2.62% [at 35.3 µM]. With `Cc1ccc(S(=O)(=O)NC(=O)NC2CCCCC2)cc1` the “activity change, negative = inhibition” value was 4.86% [at 35.3 µM]. In the case of `CC(C)c1ccc(C#N)cc1`, the “activity change, negative = inhibition” value is reported as -3.45%. For `O=C(c1ccccc1)c1ccc(O)cc1`, the “activity change, negative = inhibition” value was -5.1%. In the case of `CCN(CC)C(=O)N1CCN(C)CC1`, the “activity change, negative = inhibition” value is reported as -5.84% [at 35.3 µM]. `O=[N+]([O-])c1ccc2ncccc2c1` was tested, and the “activity change, negative = inhibition” value was 7.97%. With `CCC(=O)OCc1ccc(OC)cc1` the “activity change, negative = inhibition” value was -1.72%. With `ClC1=C(Cl)C1(Cl)Cl` the “activity change, negative = inhibition” value was 4.35%. `O=C(O)c1cccc(Oc2ccccc2)c1` was tested, and the “activity change, negative = inhibition” value was -0.946%. `COC(=O)Nc1nc2ccc(C(=O)C3CC3)cc2[nH]1` was tested, and the “activity change, negative = inhibition” value was -0.43% [at 35.3 µM]. With `CCOC(=O)c1ccc(NC(=O)CN2CCCCC2)cc1` the “activity change, negative = inhibition” value was -11.4% [at 35.3 µM]. `Cc1ccc(NC(=O)N(C)C)cc1NC(=O)N(C)C` was tested, and the “activity change, negative = inhibition” value was 0.0979%. With `[Cl][Nd]([Cl])[Cl]` the “activity change, negative = inhibition” value was -5.56%. In the case of `CCN(CC)CCOC(=O)C(c1ccccc1)c1ccccc1`, the Potency is reported as 2.68 µM (active). With `C[C@@H]1[C@H](O)[C@@H](C)/C=C/C=C\C=C\C=C\C=C\C=C\C=C\[C@H](O[C@@H]2O[C@H](C)[C@@H](O)[C@H](N)[C@@H]2O)C[C@@H]2O[C@](O)(C[C@@H](O)C[C@@H](O)[C@H](O)CC[C@@H](O)C[C@@H](O)CC(=O)O[C@H]1C)C[C@H](O)[C@H]2C(=O)O` (stereo in doubt) the “activity change, negative = inhibition” value was 7.27%. For `CCCCCCC(O)CCOC(C)=O` (stereo unspecified), the “activity change, negative = inhibition” value was 2.72% [at 200 µM]. For `Cc1ccc(N(CCO)CCO)cc1`, the “activity change, negative = inhibition” value was -0.711%. In the case of `CCCCCCCC(=O)OCCCCCC`, the “activity change, negative = inhibition” value is reported as -5.27%. `CCCCCCCCCCCCCOC(=O)CCSCCC(=O)OCCCCCCCCCCCCC` showed an activity change, negative = inhibition of -9.44% [at 15.8 µM]. For `O[C@@H](CNC[C@H](O)[C@H]1CCc2cc(F)ccc2O1)[C@@H]1CCc2cc(F)ccc2O1`, the Potency was 2.68 µM (active). With `CC(=O)C(=O)CC(C)C` the “activity change, negative = inhibition” value was 9.54%. For `CC(=O)OCC(=O)[C@@]1(OC(C)=O)[C@@H](C)C[C@H]2[C@@H]3C[C@H](F)C4=CC(=O)C=C[C@]4(C)[C@@]3(F)[C@@H](O)C[C@@]21C`, the “activity change, negative = inhibition” value was -1.3% [at 35.3 µM]. In the case of `CC(CCc1ccc(O)cc1)NCCc1ccc(O)c(O)c1` (stereo unspecified), the Potency is reported as 13.4 µM (active). `CC(=O)NCCO` was tested, and the “activity change, negative = inhibition” value was -1.37%. With `SCCc1cnccn1` the “activity change, negative = inhibition” value was 5.69%. For `CCCCCCCCCCCCCOS(=O)(=O)O`, the “activity change, negative = inhibition” value was 3.14%.
